We go through 39 compounds from PubChem BioAssay (EPA / NIEHS).

Each structure is given as a SMILES string. Several values for one entry are separate records, joined by “and”; a condition that tells them apart may be missing. Identical values can stand only once. Records with an inconclusive call do not appear. Where a structure was tested more than once in an assay, its records may differ in their call. Activity calls are given as the source filed them. How the source made its calls: active means hit-call score of the fitted dose curve at least 0.9, where 1 is the maximum; inconclusive means response in the unintended direction; inactive means score below 0.9.

As a reminder, the AC50 is the midpoint of the concentration-response curve, whichever way the signal moves.

The target of this assay is Peroxisome proliferator-activated receptor gamma (Homo sapiens) (UniProt P37231). The assay can be described thus: ATG_PPARg_TRANS: Attagene TRANS-FACTORIAL HepG2 Assay for human Peroxisome Proliferator-activated Receptor-gamma (PPARg) (AID 2283007). The protocol: ATG_TRANS is a cell-based, multiplexed-readout assay that uses HepG2, a human liver cell line, with measurements taken at 24 hours after chemical dosing in a 24-well plate.ATG_PPARg_TRANS is one of 30 assay component(s) measured or calculated from the ATG_TRANS assay. It is designed to make measurements of mRNA induction, a form of inducible reporter, as detected with fluorescence intensity signals by Reverse transcription polymerase chain reaction (RT-PCR) and Capillary electrophoresis technology.Data from the assay component ATG_PPARg_TRANS was analyzed into 1 assay endpoint. This assay endpoint, ATG_PPARg_TRANS, was analyzed in the positive analysis fitting direction relative to DMSO as the negative control and baseline of activity. Using a type of inducible reporter, measures of mRNA for gain-of-signal activity can be used to understand the reporter gene at the transcription factor-level as they relate to the gene PPARG. Furthermore, this assay endpoint can be referred to as a primary readout, because this assay has produced multiple assay endpoints where this one serves a reporter gene function. To generalize the intended target to other relatable targets, this assay endpoint is annotated to the nuclear receptor intended target family, where the subfamily is non-steroidal.
Sequence of Peroxisome proliferator-activated receptor gamma (Homo sapiens) (P37231 whole entry, looked up): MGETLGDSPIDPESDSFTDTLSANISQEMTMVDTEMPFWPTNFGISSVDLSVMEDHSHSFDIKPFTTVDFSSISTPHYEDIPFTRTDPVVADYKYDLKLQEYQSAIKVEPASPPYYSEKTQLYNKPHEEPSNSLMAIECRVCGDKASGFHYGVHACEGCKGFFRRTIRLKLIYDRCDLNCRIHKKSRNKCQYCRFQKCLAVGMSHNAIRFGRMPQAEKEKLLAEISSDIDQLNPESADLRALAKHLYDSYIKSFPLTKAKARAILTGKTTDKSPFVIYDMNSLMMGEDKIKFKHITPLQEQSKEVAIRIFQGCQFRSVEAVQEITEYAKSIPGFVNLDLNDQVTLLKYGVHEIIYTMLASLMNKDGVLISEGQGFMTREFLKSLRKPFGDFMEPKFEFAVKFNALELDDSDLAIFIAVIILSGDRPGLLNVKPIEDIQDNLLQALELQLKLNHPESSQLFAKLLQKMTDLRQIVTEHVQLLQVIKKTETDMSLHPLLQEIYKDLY
Human liver HepG2 cells are transiently transfected with multiple reporter transcription units (MRTUs) in 6-well plates using FuGene 6 reagent (Roche; 3 ml FuGene/1 mg DNA). The MRTU constructs are regulated by a cis-regulating element (promoter). […] A major difference between the CIS and TRANS system is that in CIS activities of endogenous TFs are measured, whereas the TRANS assay evaluates changes in activities of exogenous, chimeric NR-Gal4 proteins. […] At the end of 24 hour incubation, total RNA was isolated using TriZol reagent (Invitrogen). The isolated RNA is then reverse-transcribed using oligo(dT) primer and Mo-MLV reverse transcriptase (Invitrogen) with DNAse I (Ambion) treatment for 30 min. The one-tenth of the produced cDNA was amplified by PCR using Taq DNA polymerase (Invitrogen) and two reporter sequence-specific primers. The PCR products were fluorescently labeled by primer extension with 6-arboxyfluorescein (6-FAM) 5'-labeled reporter sequence-specific primer (2 min at 95 C, 20 s at 68 C and 10 min at 72 C) and these products were digested with 5U of HpaI (New England Biolabs) for 2h at 37 C. The fragments were purified using Qiaquick PCR columns (Qiagen), analyzed on an ABI 3130xL genetic analyzer (Applied Biosystems) with peak positions identified by using a set of X-rhodamine (ROX)-labeled MapMarker1000 molecular weight standards (BioVentures). The raw capillary electrophoresis data was processed using Attagraph software (Attagene).
For the compound `FC(F)(F)C(F)(F)C(F)(F)C(F)(F)CCI`, the AC50 was 36.9 µM (active) and the compound was called inactive.
For the compound `FC(F)(F)C(F)(F)C(F)(F)C(F)(F)C(F)(F)C(F)(F)CC1CO1` (stereo not given), the outcome was inactive.
On the same count and under the same terms, the result for `O=C(O)C(F)(OC(F)(F)C(F)(OC(F)(F)C(F)(F)C(F)(F)F)C(F)(F)F)C(F)(F)F` (stereo not given) reads “inactive”.
Consider `CCCCCC=O`, for which the call was inactive.
With `FC(F)(F)C(F)(F)CNCC(F)(F)C(F)(F)F`, the compound was called inactive.
Regarding `C(=C(c1ccccc1)c1ccccc1)c1ccccc1`, the outcome was inactive.
Same read-out and setting: the result for `C=CC/C=C/C/C=C/C/C=C/C` reads “inactive”.
For the compound `O=C(CC(=O)C(F)(F)C(F)(F)F)C(F)(F)F`, the AC50 was 76.1 µM (active) and 61.2 µM (active).
For the compound `O=C(OCCOCCOCCOC(=O)c1ccccc1)c1ccccc1`, the compound was classed as inactive.
On the same count and under the same terms, the result for `O=C(O)C(F)(F)C(F)(F)C(F)(F)C(F)(F)C(F)(F)C(F)(F)C(F)(F)C(F)(F)C(F)(F)C(F)(F)C(F)(F)C(F)(F)F` reads “inactive”; that for `FC(F)(Br)C(F)(F)C(F)(F)C(F)(F)C(F)(F)C(F)(F)Br`, “inactive”.
Same read-out and setting: the result for `CO[Si](OC)(c1ccccc1)c1ccccc1` reads “inactive”; that for `Cc1cccc(N(C)C)c1`, “inactive”.
In the case of `Nc1ccc(Oc2cccc(Oc3ccc(N)cc3)c2)cc1`, the AC50 was 5.29 µM (active).
As for `O=C(O)C(F)(F)C(F)(F)C(F)(F)C(F)(F)F`, the outcome was inactive.
As for `Oc1ccc(Nc2ccccc2)cc1`, the AC50 was 23.4 µM (active).
On the same count and under the same terms, the result for `CC(=O)Nc1ccc(N=Nc2cc(C)ccc2O)cc1` reads 32.3 µM (active).
Turning to `O=S(=O)(OCC(F)F)C(F)(F)F`, the result was inactive.
For the compound `O=C(Cl)C(F)(F)C(F)(F)C(F)(F)C(F)(F)C(F)(F)C(F)(F)C(F)(F)C(F)(F)F`, the AC50 was 25.2 µM (active).
With `CCCCCCOC(=O)c1ccccc1O`, the compound was called inactive.
The same measure, in the same setting: as for `Cc1cc(C)cc(O)c1`, the entry is “inactive”.
The same measure, in the same setting: the result for `OCC(F)(F)C(F)(F)C(F)(F)C(F)(F)C(F)(F)C(F)F` reads “inactive”.
Still for that read-out and setting: as for `FC(F)(F)C(F)(F)C(F)(F)N(C(F)(F)C(F)(F)C(F)(F)F)C(F)(F)C(F)(F)C(F)(F)F`, the entry is “inactive”; as for `O=C(O)C(F)(OC(F)(F)C(F)(OC(F)(F)C(F)(OC(F)(F)C(F)(F)C(F)(F)F)C(F)(F)F)C(F)(F)F)C(F)(F)F` (stereo not given), “inactive”.
Regarding `C=CC(=O)OCC(F)(F)C(F)(F)C(F)(F)C(F)(F)C(F)(F)C(F)(F)C(F)(F)F`, the compound was called inactive.
Still for that read-out and setting: as for `FC(F)(F)C(F)(F)C(F)(F)C(F)(F)C(F)(F)C(F)(F)CCS`, the entry is “inactive”; as for `COC(=O)C1CCC(C(=O)OC)CC1` (stereo not given), “inactive”; as for `C=C(C)C(=O)OCC(F)(F)C(F)(F)C(F)(F)F`, “inactive”.
In the case of `CC(Cc1ccc(O)c(O)c1)C(C)Cc1ccc(O)c(O)c1` (stereo not given), the AC50 is 19.3 µM (active).
Regarding `CCCCOc1ccc(N)cc1`, the result was inactive.
Still for that read-out and setting: the result for `c1ccc(-c2ccccc2-c2ccccc2)cc1` reads “inactive”.
With `CCCCCCCOC(=O)c1ccccc1C(=O)OCCCCCCC`, the AC50 was 10.8 µM (active).
Consider `CCCCNc1ccccc1`, for which the outcome was inactive.
On to `N=C(N)C(F)(F)C(F)(F)C(F)(F)C(F)(F)C(F)(F)C(F)(F)C(F)(F)F`, for which the result was inactive.
Consider `Nc1ccc(S(=O)(=O)Nc2nccs2)cc1`, for which the call was inactive.
Still for that read-out and setting: the result for `CC/C=C\CCOC(=O)c1ccccc1` reads “inactive”; that for `C=C(C)C(=O)OCCC(F)(F)C(F)(F)C(F)(F)C(F)(F)C(F)(C(F)(F)F)C(F)(F)F`, “inactive”.
For `OCCCC(F)(F)C(F)(F)C(F)(F)C(F)(F)C(F)(F)C(F)(F)C(F)(F)F`, the outcome was inactive.
Still for that read-out and setting: as for `NC(=O)C(F)(F)C(F)(F)C(F)(F)C(F)(F)F`, the entry is “inactive”.
